Hit rate of the full screen: of about 62,000 compounds, about 100 (0.16%) were called active.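 The calls were made as follows: active = inhibition above 20% in each of the two 10-compound mixture wells holding the compound; inactive = the rest.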 The full list was thinned out, with actives kept by preference.

Complement C1s subcomponent (Homo sapiens), sequence (P09871 16-437 limits assumed): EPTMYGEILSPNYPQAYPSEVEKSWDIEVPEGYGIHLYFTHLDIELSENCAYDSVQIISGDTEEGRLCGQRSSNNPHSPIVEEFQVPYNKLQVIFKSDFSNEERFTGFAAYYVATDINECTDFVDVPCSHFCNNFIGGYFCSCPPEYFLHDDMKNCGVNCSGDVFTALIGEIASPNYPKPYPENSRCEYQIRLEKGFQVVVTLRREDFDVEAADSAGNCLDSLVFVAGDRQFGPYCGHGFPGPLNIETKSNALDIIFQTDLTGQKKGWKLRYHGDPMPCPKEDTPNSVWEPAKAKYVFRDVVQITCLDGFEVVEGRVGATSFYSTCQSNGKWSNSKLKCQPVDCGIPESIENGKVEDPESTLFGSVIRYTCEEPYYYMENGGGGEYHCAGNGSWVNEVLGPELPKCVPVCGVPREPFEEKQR
Complement C1s subcomponent (Homo sapiens), sequence (P09871 438-688 limits assumed): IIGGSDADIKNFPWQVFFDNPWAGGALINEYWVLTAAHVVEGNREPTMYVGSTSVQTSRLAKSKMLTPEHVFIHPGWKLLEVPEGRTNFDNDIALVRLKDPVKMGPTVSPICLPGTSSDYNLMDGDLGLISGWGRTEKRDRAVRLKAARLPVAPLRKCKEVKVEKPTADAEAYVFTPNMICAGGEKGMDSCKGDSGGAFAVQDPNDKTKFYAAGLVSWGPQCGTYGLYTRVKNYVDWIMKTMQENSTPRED

This assay has as its target Complement C1s subcomponent (Homo sapiens) (UniProt P09871). Briefly: human C1s inhibition by compound pools – biochemical, 10-compound mixtures, primary screen (AID 538).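 Also: 0% = enzyme wells lacking compound mixture and 100% = no-enzyme blank wells.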 The note with it: purified C1s, fluorogenic AMC substrate, pooled mixtures; screened at 5 µM (by protocol).
Take `Cc1cc(C)c(C#N)c(SCc2ccccc2C(=O)O)n1`: the mean inhibition % of two 10-compound mixtures (hits give high values) is -0.765% (inactive). On to `N#Cc1ccccc1-n1c(N)c(C(=O)N2CCCC2)sc1=S`, for which the mean inhibition % of two 10-compound mixtures (hits give high values) was -0.195% (inactive). Take `CC(C)c1cc(C(=O)O)on1`: the mean inhibition % of two 10-compound mixtures (hits give high values) was -17.9% (inactive). The same measure for `CN(C)CCCNc1c2c(c(C#N)c3nc4ccccc4n13)CCC2`: 11.8% (inactive); for `Cc1c(C(=O)NCC2CCCO2)sc2nc(-c3ccccc3)cn12` (stereo not drawn): 0.595% (inactive); for `COCCCNC(=O)COc1cc(C)c(Cl)c(C)c1`: -0.425% (inactive). Regarding `Cc1c(C(=O)Nc2ccccc2Cl)oc2ccc(S(=O)(=O)N3CCC4(CC3)OCCO4)cc12`, the mean inhibition % of two 10-compound mixtures (hits give high values) is -4.62% (inactive). On to `CC(CN1CCCCC1)OC(=O)c1ccccc1Cl` (stereo not drawn), for which the mean inhibition % of two 10-compound mixtures (hits give high values) is 2.23% (inactive). In the case of `Cn1c(=O)c2c(nc(SCC(=O)Nc3ccccc3N3CCCCC3)n2C)n(C)c1=O`, the mean inhibition % of two 10-compound mixtures (hits give high values) was -17.6% (inactive). Then `C=CCn1c(SCC(=O)NC23CC4CC(CC(C4)C2)C3)nc(O)cc1=O`, with -25.2% (inactive); and `Cc1ccc(S(=O)(=O)n2nc(OC(=O)C(C)(C)C)cc2N)cc1`, with -80.6% (inactive). Then `COc1ccccc1NC1=NC2(CCCC2)N=C(N)N1`, with -18.3% (inactive). The same measure for `CCCn1c(=NC(C)=O)c(C(=O)OCC)cc2c(=O)n3ccccc3nc21`: -168% (inactive). `O=C1CC(c2cccc(Br)c2)C2=C(CCCC2=O)N1` (stereo not drawn): the mean inhibition % of two 10-compound mixtures (hits give high values) is 17.2% (inactive). For `CC(C)(C)NC(=O)C(c1ccco1)N(Cc1ccc2c(c1)OCO2)C(=O)Cn1nnc2ccccc21` (stereo not drawn), the mean inhibition % of two 10-compound mixtures (hits give high values) was 22% (active).

`Cc1occc1C(=O)N1CCCc2ccccc21`: the mean inhibition % of two 10-compound mixtures (hits give high values) was -1.12% (inactive). Then `CC(=O)c1c(C)[nH]c(C(=O)NCCCN2CCCC2)c1C`, with 13.1% (inactive); and `CC(C)CCNC(=O)C(C)N(C(=O)Cn1nnc(-c2ccc(F)cc2)n1)C1CCCC1` (stereo not drawn), with -3.08% (inactive); and `C=CCn1c(SCc2csc(C)n2)nc2scc(-c3ccc(C)o3)c2c1=O`, with -5.96% (inactive). Then `O=C(O)C1CC(=O)N(Cc2cccnc2)C1` (stereo not drawn), with 5.36% (inactive). The same measure for `Cc1cc(N2C(=O)C(=O)/C(=C(/O)c3ccc(Cl)cc3)C2c2cccc(Br)c2)no1` (stereo not drawn): 11.8% (inactive); for `c1cc(-c2nn[nH]n2)ccc1CN1CCCCC1`: 14.2% (inactive). For the compound `Cc1cc(C)cc(NC(=O)N2CCC(NC(=O)c3ccc(F)cc3)CC2)c1`, the mean inhibition % of two 10-compound mixtures (hits give high values) is 3.5% (inactive). Then `CCOC(=O)n1c(SCC(=O)N(CC)CC)nc2ccccc21`, with 12.2% (inactive); and `Oc1ccc(Cl)cc1/C=N/c1nc2ccccc2[nH]1`, with 5.15% (inactive). The same measure for `CCOC(=O)C(CCOc1cccc(CC)c1)C(=O)OCC`: -10.1% (inactive); for `CC(C)COC(=O)c1ccc(NC(=O)C2C3C=CC(C3)C2C(=O)O)cc1` (stereo not drawn): -22.9% (inactive).

For `Cc1ccccc1C(=O)NCCN=C1NS(=O)(=O)c2ccccc21`, the mean inhibition % of two 10-compound mixtures (hits give high values) was -24.8% (inactive). The same measure for `O=C(Nc1ccc(Cl)cn1)Nc1cccs1`: 7.83% (inactive); for `CCNc1nc(SCCOc2ccccc2)nc(N(C)C)n1`: 3.09% (inactive). The same measure for `C#CCN1C(=O)C(O)(CC(=O)c2cc(OC)ccc2OC)c2ccccc21` (stereo not drawn): 11.6% (inactive).

Turning to `COc1ccc(CCNC(=O)CN2CCC(n3nnc4cc(F)ccc43)CC2)cc1OC`, the mean inhibition % of two 10-compound mixtures (hits give high values) is 2.77% (inactive).

On to `Cc1ncn(C23CC4CC(CC(O)(C4)C2)C3)n1`, for which the mean inhibition % of two 10-compound mixtures (hits give high values) is 0.845% (inactive). The same measure for `COc1cccc(-n2c(SCC(=O)NC3CCCCC3)nc3n[nH]c(C)c3c2=N)c1`: -13.5% (inactive); for `O=C(CN1CCN(c2ccccn2)CC1)NCc1cccs1`: -12.2% (inactive). On to `O=C1CCCC(O)=C1C=NCCc1ccccc1`, for which the mean inhibition % of two 10-compound mixtures (hits give high values) is 50.4% (active). As for `O=C(O)CCSc1nnc(-c2ccccc2)n1-c1ccccc1`, the mean inhibition % of two 10-compound mixtures (hits give high values) is -30.3% (inactive). Then `CC(C)c1ccc(OCC(O)Cn2cnc3ccccc32)cc1` (stereo not drawn), with -21.9% (inactive). The same measure for `CCCc1cc(=O)[nH]c(SCc2ccc(C#N)cc2)n1`: -9.73% (inactive); for `O=C(C1=C(O)C(=O)N(Cc2ccccc2)C1c1cccnc1)c1ccco1` (stereo not drawn): 3.85% (inactive); for `Cc1cccc(OCC(O)Cn2c(=N)n(CCN3CCOCC3)c3ccccc32)c1` (stereo not drawn): 3.52% (inactive).

Turning to `CC(C)(C)C(=O)CCN1C(=O)C2(OCCO2)c2ccccc21`, the mean inhibition % of two 10-compound mixtures (hits give high values) is 10.6% (inactive). Then `CC1CCN(C(=O)Cn2cc(C(=O)c3ccco3)c3ccccc32)CC1`, with -1.29% (inactive). As to `O=C(CCc1ccccc1)Nc1ccc(NC(=O)C2CC2)nc1`, the mean inhibition % of two 10-compound mixtures (hits give high values) is 3.19% (inactive). `Cn1nc(-c2ccc(Cl)cc2)c2cc(C(=O)NCc3ccco3)sc21`: the mean inhibition % of two 10-compound mixtures (hits give high values) is 10.9% (inactive). Regarding `COCc1nc2ccccc2n1Cc1ccccc1Br`, the mean inhibition % of two 10-compound mixtures (hits give high values) was -10.1% (inactive). Then `O=C1c2ccccc2C(O)N1Cc1ccccc1` (stereo not drawn), with -43.8% (inactive); and `COc1ccc(C)cc1-n1nnnc1SCC(=O)c1cc(C)n(Cc2ccco2)c1C`, with 11.7% (inactive).

For the origin of these results see PubChem BioAssay AID538 (PCMD, 2006).
